Data: PubChem BioAssay (NCATS)
Inconclusive results are not listed. A call without a number means that no potency is given here. Calls of active or inactive are those of the source. The call rests on the fitted dose curve; in most records, active means well fitted inhibition curve with a large enough effect; inconclusive means small, poorly fitted or top-dose-only effect; inactive means flat fitted curve, though single readings scatter.

Each compound was assayed against Calcium and integrin-binding protein 1 (Homo sapiens) (UniProt Q99828) (assay: Primary qHTS for Identification of Calcium Integrin Binding Protein 1 (CIB1) Competitor (AID 1508620;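 further: GST tagged CIB1 binding a fluorescein labelled alphaIIb integrin peptide tracer; top concentration of the series differs between compounds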)). Conditions: CIB1-GST / FITC-alphaIIb peptide fluorescence polarization; series mostly up to 114 µM.
Sequence of Calcium and integrin-binding protein 1 (Homo sapiens) (Q99828 whole entry, looked up): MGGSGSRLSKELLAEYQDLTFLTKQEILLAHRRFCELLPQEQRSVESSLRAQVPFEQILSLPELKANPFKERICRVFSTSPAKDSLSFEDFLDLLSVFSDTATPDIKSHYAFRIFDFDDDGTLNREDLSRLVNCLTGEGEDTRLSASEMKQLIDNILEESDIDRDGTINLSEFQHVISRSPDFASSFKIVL
Procedure, shortened: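 Fluorescence polarization competition: CIB1-GST (1 uM final) preincubated with compound 15 min at room temperature, then FITC-labeled alphaIIb peptide (100 nM final) added for another 15 min. Polarization read at Ex 480/Em 540.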
With `Cc1c(F)c(N2CCNC(C)C2)cc2c1c(=O)c(C(=O)O)cn2C1CC1` (stereo not given) the Potency was “inactive”. In the case of `COC(=O)C1=C(C)NC(C)=C(C(=O)O[C@@H]2CCCN(Cc3ccccc3)C2)[C@@H]1c1cccc([N+](=O)[O-])c1`, the Potency is reported as “inactive”. With `O=C(CCN1CCC(c2ccccc2)C1)c1ccc2c(c1)OCCO2` (stereo not given) the Potency was “inactive”. With `CC(=O)N/N=C/c1ccc([N+](=O)[O-])o1` the Potency was “inactive”. For `COc1cc(-c2ccc(=O)[nH]n2)ccc1OC(F)F`, the Potency was “inactive”. `CN(C/C=C/c1ccccc1)Cc1cccc2ccccc12` was tested, and the Potency was “inactive”. For `CCCC(=O)O[C@]1(C(=O)CO)CC[C@H]2[C@@H]3CCC4=CC(=O)CC[C@]4(C)[C@H]3[C@@H](O)C[C@@]21C`, the Potency was “inactive”. `COc1cc(C=C2CCC/C(=C\c3ccc(O)c(OC)c3)C2=O)ccc1O` was tested, and the Potency was “inactive”. For `O=C(OCCOCCO)c1ccccc1Nc1cccc(C(F)(F)F)c1`, the Potency was “inactive”. With `COc1cc(OC)cc(OC)c1` the Potency was “inactive”.
